Assay in all cases: DAPPL (digital affinity profiling via proximity ligation, sequencing); 10 mM Tris-HCl pH 7.5, 50 mM NaCl, 1 mM DTT, 4% glycerol, room temperature, 30 min; GST-TFs on glutathione beads, 16-mer random dsDNA library, 0.1% formaldehyde crosslink after washing; high values mean tight binding
The target in one test is T1, FEV (Homo sapiens, UniProt Q99581 1-238).
T1 sequence: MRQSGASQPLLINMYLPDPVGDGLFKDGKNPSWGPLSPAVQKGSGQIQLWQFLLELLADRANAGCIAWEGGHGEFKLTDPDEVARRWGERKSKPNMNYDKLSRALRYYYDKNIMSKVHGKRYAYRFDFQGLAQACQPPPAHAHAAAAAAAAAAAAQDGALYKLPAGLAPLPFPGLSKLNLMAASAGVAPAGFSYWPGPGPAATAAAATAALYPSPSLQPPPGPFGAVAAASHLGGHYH
The following applies: protein: recombinant; tags: N-terminal GST; dsDNA, one strand shown. The gist of the method:
(§1)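 Binding signal is each hexamer's read frequency for a factor divided by its frequency in the tag-only sample. The factors were GST-fused human transcription factors from yeast, captured on glutathione beads, DNA-barcoded and pooled with that sample. Pools were incubated with 200 nmole of a random double-stranded 16-mer DNA library in Tris/NaCl/DTT/glycerol buffer at room temperature for 30 min, then washed, crosslinked with 0.1% formaldehyde, proximity-ligated with BsaI/T4 ligase (1 h, 37 °C), PCR-amplified and sequenced on an Illumina NextSeq500.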

The next test concerns the target ETV5 (Homo sapiens, UniProt P41161 1-510). The following applies: protein: recombinant; tags: N-terminal GST; dsDNA, one strand shown. The gist of the method: as §1
Another test addresses HSF1 (Homo sapiens, UniProt Q00613 1-529). Particulars: protein: recombinant; tags: N-terminal GST; chain copies: 3; dsDNA, one strand shown. The gist of the method: as §1
The next test addresses T2, SPIC (Homo sapiens, UniProt Q8N5J4 1-248).
T2 sequence: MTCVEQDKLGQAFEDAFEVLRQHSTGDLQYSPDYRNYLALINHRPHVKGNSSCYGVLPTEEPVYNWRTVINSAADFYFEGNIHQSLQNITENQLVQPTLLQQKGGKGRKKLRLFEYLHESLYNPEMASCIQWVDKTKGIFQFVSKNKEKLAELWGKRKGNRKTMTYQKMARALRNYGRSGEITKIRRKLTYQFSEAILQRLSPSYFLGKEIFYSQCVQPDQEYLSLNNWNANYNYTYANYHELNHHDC
The following applies: protein: recombinant; tags: N-terminal GST; dsDNA, one strand shown. Put shortly:
as §1

The target in the next test is ELF4 (Homo sapiens, UniProt Q99607 1-663). The following applies: protein: recombinant; tags: N-terminal GST; dsDNA, one strand shown. Put shortly: as §1
The target of a further test is T3, ELK4 (Homo sapiens, UniProt P28324-2 1-405).
T3 sequence: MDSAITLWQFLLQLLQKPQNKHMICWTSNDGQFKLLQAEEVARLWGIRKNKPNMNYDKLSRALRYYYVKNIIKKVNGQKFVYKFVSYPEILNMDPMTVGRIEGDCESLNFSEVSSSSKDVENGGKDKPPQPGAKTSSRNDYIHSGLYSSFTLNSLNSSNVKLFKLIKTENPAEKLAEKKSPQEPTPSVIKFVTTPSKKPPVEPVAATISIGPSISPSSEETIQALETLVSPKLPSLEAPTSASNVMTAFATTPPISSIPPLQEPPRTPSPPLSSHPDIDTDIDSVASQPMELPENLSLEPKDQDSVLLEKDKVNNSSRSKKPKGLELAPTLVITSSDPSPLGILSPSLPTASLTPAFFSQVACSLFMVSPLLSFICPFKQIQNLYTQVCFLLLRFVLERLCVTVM
Particulars: protein: recombinant; tags: N-terminal GST; dsDNA, one strand shown. The gist of the method: as §1

In a further test the target is T4, ETV2 (Homo sapiens, UniProt O00321 1-342).
T4 sequence: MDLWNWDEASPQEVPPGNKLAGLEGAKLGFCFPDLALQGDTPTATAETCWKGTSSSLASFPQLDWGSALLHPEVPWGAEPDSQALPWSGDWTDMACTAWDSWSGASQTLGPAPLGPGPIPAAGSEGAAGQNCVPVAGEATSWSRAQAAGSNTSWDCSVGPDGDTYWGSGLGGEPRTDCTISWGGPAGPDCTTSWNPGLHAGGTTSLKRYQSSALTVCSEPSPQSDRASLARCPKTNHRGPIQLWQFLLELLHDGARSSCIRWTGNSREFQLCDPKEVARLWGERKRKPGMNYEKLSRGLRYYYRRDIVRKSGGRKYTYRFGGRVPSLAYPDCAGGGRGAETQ
The following applies: protein: recombinant; tags: N-terminal GST; dsDNA, one strand shown. Put shortly: as §1

A further test has as its target T5, ELF3 (Homo sapiens, UniProt P78545 1-371).
T5 sequence: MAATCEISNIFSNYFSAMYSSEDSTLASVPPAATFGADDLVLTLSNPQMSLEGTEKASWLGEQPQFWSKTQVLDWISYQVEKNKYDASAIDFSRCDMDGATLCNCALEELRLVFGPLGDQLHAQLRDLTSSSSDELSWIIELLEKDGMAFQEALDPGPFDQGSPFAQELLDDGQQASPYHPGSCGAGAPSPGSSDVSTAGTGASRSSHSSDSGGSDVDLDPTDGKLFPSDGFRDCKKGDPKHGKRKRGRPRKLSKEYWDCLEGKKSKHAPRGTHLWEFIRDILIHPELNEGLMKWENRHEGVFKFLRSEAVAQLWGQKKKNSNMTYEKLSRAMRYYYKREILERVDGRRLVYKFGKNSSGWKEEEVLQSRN
Particulars: protein: recombinant; tags: N-terminal GST; dsDNA, one strand shown. Put shortly:
as §1

The target of another test is CRX (Homo sapiens, UniProt O43186 1-299). Particulars: protein: recombinant; tags: N-terminal GST; dsDNA, one strand shown. Put shortly: as §1
For a further test, the target named is ETV1 (Homo sapiens, UniProt P50549 1-477). The following applies: protein: recombinant; tags: N-terminal GST; dsDNA, one strand shown. Put shortly:
as §1

For the next test, the target named is T6, ERF (Homo sapiens, UniProt P50548 1-548).
T6 sequence: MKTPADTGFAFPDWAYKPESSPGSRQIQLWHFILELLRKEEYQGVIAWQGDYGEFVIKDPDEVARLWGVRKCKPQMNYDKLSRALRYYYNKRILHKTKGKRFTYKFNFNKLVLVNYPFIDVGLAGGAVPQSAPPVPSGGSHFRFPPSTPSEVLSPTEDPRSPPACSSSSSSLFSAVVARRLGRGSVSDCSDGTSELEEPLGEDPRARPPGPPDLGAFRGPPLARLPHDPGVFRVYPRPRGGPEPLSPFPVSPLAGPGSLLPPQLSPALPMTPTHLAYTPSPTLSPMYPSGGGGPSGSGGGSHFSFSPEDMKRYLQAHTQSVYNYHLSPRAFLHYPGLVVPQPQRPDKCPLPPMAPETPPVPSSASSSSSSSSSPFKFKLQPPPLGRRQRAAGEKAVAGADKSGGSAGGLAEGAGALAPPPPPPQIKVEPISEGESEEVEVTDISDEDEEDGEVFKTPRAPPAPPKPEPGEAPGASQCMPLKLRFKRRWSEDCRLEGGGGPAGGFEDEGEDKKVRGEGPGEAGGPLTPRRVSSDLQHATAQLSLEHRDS
The following applies: protein: recombinant; tags: N-terminal GST; dsDNA, one strand shown. Put shortly: as §1

The target in another test is T7, ETV3L (Homo sapiens, UniProt Q6ZN32 1-361).
T7 sequence: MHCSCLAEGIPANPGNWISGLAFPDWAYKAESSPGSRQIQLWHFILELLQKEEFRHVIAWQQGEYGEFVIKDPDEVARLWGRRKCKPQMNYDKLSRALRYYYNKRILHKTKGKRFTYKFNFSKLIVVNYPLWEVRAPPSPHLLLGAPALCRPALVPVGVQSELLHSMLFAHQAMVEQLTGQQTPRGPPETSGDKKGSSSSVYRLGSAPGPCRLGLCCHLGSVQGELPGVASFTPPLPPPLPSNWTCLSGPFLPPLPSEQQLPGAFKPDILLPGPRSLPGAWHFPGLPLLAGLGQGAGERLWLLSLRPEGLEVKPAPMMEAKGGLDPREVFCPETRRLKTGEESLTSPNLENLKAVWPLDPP
Particulars: protein: recombinant; tags: N-terminal GST; dsDNA, one strand shown. Put shortly:
as §1

In the next test the target is T8, ETS2 (Homo sapiens, UniProt P15036 1-469).
T8 sequence: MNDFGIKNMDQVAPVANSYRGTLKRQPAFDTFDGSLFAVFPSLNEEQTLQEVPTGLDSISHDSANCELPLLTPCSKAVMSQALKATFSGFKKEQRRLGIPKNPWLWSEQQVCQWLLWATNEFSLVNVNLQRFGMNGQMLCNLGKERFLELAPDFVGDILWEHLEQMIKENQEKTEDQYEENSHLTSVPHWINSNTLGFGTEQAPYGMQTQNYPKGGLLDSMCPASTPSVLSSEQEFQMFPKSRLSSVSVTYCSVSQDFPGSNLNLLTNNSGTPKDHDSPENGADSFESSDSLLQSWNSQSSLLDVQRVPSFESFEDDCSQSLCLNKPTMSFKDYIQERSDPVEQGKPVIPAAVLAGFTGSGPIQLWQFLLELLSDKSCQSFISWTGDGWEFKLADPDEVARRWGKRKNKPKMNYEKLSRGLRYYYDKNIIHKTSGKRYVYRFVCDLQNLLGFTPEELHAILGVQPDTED
The following applies: protein: recombinant; tags: N-terminal GST; dsDNA, one strand shown. Put shortly:
as §1

The target of another test is T9, SPDEF (Homo sapiens, UniProt O95238 1-335).
T9 sequence: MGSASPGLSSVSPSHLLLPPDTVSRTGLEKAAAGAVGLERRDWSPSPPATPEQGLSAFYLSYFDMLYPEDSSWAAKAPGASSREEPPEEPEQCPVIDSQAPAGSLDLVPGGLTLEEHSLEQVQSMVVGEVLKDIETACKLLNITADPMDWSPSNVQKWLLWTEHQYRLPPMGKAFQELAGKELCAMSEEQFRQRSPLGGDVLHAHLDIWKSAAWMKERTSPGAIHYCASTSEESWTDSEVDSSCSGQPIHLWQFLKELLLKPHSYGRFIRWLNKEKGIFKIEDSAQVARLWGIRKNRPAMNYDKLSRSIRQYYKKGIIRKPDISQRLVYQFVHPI
The following applies: protein: recombinant; tags: N-terminal GST; dsDNA, one strand shown. The gist of the method: as §1

For the next test, the target named is T10, ETV7 (Homo sapiens, UniProt Q9Y603 1-341).
T10 sequence: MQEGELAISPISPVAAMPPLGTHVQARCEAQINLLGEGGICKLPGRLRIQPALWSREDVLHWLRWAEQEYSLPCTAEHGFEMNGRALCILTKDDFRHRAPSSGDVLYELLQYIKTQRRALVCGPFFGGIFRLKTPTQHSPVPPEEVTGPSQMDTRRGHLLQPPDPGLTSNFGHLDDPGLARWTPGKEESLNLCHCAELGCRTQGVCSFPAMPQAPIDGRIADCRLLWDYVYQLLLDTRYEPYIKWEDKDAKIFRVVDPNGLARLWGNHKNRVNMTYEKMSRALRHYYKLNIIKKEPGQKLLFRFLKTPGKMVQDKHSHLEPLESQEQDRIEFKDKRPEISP
Particulars: protein: recombinant; tags: N-terminal GST; dsDNA, one strand shown. The gist of the method: as §1

Another test has as its target T11, ELF5 (Homo sapiens, UniProt Q9UKW6-2 1-255).
T11 sequence: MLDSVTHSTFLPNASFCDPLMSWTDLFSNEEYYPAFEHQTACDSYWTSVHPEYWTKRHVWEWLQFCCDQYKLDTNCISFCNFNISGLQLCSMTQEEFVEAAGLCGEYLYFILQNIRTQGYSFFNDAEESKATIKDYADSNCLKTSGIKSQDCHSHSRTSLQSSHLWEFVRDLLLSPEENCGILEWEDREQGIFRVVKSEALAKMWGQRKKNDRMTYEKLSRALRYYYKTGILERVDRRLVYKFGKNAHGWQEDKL
The following applies: protein: recombinant; tags: N-terminal GST; dsDNA, one strand shown. Put shortly:
as §1

Another test concerns the target T12, ETV3 (Homo sapiens, UniProt P41162-2 1-143).
T12 sequence: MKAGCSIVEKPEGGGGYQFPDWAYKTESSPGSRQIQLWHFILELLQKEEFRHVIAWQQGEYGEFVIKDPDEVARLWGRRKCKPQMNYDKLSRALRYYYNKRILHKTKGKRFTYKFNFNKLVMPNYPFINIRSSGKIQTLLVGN
Particulars: protein: recombinant; tags: N-terminal GST; dsDNA, one strand shown. Put shortly: as §1

The target of the next test is ETV6 (Homo sapiens, UniProt P41212 1-452). Particulars: protein: recombinant; tags: N-terminal GST; dsDNA, one strand shown. Put shortly:
as §1

Our source for the binding signal values is PMC7862700, “An all-to-all approach to the identification of sequence-specific readers for epigenetic DNA modifications on cytosine”.

Sequence of HSF1 (Q00613 whole entry): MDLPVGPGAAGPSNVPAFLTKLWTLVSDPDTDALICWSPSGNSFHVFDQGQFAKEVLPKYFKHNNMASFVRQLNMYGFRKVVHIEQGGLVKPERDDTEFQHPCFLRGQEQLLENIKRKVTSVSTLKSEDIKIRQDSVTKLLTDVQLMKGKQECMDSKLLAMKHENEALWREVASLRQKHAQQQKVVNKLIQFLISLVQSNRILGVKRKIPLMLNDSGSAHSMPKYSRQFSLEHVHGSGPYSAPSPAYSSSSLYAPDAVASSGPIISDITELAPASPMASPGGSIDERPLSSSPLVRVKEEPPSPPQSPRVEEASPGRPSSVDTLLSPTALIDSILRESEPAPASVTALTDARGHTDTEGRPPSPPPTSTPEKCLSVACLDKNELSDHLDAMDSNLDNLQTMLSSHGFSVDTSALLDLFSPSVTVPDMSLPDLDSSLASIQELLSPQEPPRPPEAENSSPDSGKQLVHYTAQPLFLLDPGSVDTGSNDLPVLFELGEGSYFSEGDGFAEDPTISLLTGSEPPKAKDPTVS
Sequence of ETV6 (P41212 whole entry): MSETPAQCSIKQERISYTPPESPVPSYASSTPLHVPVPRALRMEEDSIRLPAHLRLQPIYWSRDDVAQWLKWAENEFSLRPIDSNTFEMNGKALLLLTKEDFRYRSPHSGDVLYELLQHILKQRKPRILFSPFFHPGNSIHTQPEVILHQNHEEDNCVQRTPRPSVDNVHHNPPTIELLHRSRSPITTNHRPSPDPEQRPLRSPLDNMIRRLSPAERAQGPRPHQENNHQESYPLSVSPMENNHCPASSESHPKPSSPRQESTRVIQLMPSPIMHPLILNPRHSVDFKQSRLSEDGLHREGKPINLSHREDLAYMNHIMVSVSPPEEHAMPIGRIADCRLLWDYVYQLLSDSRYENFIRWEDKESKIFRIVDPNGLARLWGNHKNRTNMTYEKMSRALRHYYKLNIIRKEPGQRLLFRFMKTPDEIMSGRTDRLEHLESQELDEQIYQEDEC
Sequence of ETV1 (P50549 whole entry): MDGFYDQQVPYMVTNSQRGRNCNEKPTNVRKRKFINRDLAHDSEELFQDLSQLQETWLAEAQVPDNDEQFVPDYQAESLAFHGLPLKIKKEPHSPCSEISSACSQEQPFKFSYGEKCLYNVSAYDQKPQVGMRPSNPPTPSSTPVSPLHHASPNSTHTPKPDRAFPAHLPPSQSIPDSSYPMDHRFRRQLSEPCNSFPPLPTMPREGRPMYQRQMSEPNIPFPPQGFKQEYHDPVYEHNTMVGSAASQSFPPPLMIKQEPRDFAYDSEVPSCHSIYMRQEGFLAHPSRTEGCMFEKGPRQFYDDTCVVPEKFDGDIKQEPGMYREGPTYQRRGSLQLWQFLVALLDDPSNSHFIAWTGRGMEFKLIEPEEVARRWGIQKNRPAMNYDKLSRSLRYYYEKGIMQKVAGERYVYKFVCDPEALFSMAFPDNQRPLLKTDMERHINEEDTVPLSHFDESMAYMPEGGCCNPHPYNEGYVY
Sequence of ETV5 (P41161 whole entry): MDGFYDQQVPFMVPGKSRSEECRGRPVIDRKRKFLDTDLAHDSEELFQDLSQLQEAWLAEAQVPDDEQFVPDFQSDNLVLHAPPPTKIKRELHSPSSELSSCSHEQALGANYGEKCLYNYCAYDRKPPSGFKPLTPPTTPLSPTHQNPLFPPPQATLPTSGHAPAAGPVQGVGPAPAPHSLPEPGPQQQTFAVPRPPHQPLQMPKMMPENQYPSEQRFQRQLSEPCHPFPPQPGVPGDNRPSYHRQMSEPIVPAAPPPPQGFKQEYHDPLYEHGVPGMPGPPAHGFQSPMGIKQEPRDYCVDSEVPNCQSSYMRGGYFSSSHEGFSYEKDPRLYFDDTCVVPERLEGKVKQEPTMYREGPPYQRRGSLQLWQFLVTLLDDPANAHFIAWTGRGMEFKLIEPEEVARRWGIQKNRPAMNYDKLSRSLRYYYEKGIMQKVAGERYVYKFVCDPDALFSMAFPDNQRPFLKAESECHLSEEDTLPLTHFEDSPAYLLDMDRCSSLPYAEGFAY
Sequence of CRX (O43186 whole entry): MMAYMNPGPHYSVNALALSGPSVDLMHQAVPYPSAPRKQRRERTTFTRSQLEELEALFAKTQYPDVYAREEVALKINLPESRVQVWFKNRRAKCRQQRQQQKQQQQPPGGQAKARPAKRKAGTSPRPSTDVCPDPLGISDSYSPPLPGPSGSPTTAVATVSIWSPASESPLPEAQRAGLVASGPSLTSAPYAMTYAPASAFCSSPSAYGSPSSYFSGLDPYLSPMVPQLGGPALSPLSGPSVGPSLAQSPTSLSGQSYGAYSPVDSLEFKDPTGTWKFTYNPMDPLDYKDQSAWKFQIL
Sequence of ELF4 (Q99607 whole entry): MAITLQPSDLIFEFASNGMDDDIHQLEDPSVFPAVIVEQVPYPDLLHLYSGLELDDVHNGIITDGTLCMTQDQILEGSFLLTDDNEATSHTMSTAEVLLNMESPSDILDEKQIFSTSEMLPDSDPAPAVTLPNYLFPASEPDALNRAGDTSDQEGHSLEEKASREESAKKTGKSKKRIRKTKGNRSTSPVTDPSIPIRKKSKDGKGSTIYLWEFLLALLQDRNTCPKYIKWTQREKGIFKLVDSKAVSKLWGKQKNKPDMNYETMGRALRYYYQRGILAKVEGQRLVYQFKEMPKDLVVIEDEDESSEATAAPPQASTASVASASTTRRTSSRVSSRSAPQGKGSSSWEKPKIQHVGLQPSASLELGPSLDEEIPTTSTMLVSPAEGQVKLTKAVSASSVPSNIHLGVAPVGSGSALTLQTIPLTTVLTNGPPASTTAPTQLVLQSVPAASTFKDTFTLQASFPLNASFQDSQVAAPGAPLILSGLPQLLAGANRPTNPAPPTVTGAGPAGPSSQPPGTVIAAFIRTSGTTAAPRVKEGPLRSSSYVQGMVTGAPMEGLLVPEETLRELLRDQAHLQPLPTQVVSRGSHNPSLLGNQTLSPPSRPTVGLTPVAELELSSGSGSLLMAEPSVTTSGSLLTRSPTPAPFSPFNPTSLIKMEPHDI

Regarding CATCCC, the binding signal with FEV is 1.18 fold enrichment (6-mer frequency, TF over GST control); in the test with ETV5, 1.31 fold enrichment (6-mer frequency, TF over GST control); with HSF1 it was 1.05 fold enrichment (6-mer frequency, TF over GST control); with SPIC it was 1.3 fold enrichment (6-mer frequency, TF over GST control); with ELF4, 1.22 fold enrichment (6-mer frequency, TF over GST control); in the test with ELK4, 1.22 fold enrichment (6-mer frequency, TF over GST control). Also, the binding signal with ETV2 is 1.15 fold enrichment (6-mer frequency, TF over GST control); with ELF3, 1.27 fold enrichment (6-mer frequency, TF over GST control); with CRX, 1.05 fold enrichment (6-mer frequency, TF over GST control); with ETV1, 1.16 fold enrichment (6-mer frequency, TF over GST control); with ERF, 1.2 fold enrichment (6-mer frequency, TF over GST control); with ETV3L, 1.26 fold enrichment (6-mer frequency, TF over GST control). For the same sequence, the binding signal was 1.33 fold enrichment (6-mer frequency, TF over GST control) with ETS2; 1.47 fold enrichment (6-mer frequency, TF over GST control) in the test with SPDEF; 1.2 fold enrichment (6-mer frequency, TF over GST control) in the test with ETV7; 1.44 fold enrichment (6-mer frequency, TF over GST control) in the test with ELF5; 1.16 fold enrichment (6-mer frequency, TF over GST control) with ETV3; 1.24 fold enrichment (6-mer frequency, TF over GST control) with ETV6.
